Vif inh – blocks HIV Vif function | HEK293T cells, Vif self-association by quenched fluorescence, imaging, 24 h | inhibition, % at 7.49 µM | hit rate 0.35% among 340,000 | AID 602346; in the data active = inhibition above about 50%, passing the limit was not always enough
ERp5 block – ERp5 (human) disulfide isomerase inhibition; ERp5 insulin aggregation, absorbance 650 nm, 90 min; Q15084; hit rate 0.05% among 350,000; inhibition, % at 9.99 µM;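 active = mean replicate inhibition above about 25%, with every replicate also reaching it, limit read from the data, passing the limit was not always enough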
Glyco luc inh – blocks N-linked glycosylation in D54 reporter cells; D54 ERlucT glycosylation luciferase reporter, 24 h; percent of 100 nM tunicamycin response; reporter increase, % at 12.5 µM; hit rate 0.23% among 360,000; AID 588692;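 active = mean luciferase reporter signal, scaled so untreated is 0 and the glycosylation-blocking control 100, at or above a set limit in every replicate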;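 note: luciferase carries N-glycosylation sites so blocking glycosylation raises the light; 0% = median of neutral control wells and 100% = median of 100 nM tunicamycin wells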
PvdQ inh – blocks Pseudomonas aeruginosa PvdQ acylase activity; AID 488965; hit rate 0.063% among 340,000; inhibition, % at 10 µM; purified PvdQ acylase, fluorescence plate reader; in the data active = inhibition above about 30%, passing the limit was not always enough;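 note: 0% = vehicle neutral wells and 100% = reference inhibitor wells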
PDI turbidity – PDI (human) enzyme inhibition. hit rate 0.052% among 350,000. AID 588391. inhibition, % at 10 µM. PDI insulin aggregation turbidity, A650, 90 min;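 active = mean inhibition across replicates of 30% or more, whatever share of single replicates reach that level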
Target sequence (P07237 whole entry, looked up): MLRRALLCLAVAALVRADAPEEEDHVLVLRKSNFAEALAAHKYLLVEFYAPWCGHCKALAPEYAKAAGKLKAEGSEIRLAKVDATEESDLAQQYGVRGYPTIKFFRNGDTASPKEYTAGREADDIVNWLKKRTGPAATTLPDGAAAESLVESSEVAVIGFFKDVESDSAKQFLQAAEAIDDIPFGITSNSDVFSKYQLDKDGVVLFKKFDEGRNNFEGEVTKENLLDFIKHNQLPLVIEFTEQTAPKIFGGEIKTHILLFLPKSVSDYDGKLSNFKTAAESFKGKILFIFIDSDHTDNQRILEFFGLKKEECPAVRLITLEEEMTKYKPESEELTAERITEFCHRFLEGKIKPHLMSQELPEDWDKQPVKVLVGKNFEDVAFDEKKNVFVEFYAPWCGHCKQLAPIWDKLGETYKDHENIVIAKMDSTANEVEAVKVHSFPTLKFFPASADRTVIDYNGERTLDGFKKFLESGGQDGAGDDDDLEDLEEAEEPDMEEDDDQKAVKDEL
The depositor's hits bear a star. A selection: hits, their analogues and other compounds. The true share with any hit is near 0.56%.

Results for O=C(NCc1ccccc1)C1Cc2c(-c3cccc(F)c3)ccnc2O1 (stereo not drawn) ?
Vif inh: 13.1; ERp5 block: 4.3; Glyco luc inh: 34.6*; PDI turbidity: -6.3

Results for CCc1cccc(NS(=O)(=O)c2cccc3cccnc23)c1 ?
Vif inh: 2.2; ERp5 block: 1.9; Glyco luc inh: -5.5; PvdQ inh: -16.3; PDI turbidity: -2.7

How did CCOc1cc(C(=O)Nn2cnnc2)cc(OCC)c1OCC do in these assays?
Vif inh: 2.7; ERp5 block: 4.8; Glyco luc inh: 0.7; PvdQ inh: -4.2; PDI turbidity: 1.0

Results for Cc1nnc2ccc(-c3ccc(NS(=O)(=O)c4ccc(Cl)s4)cc3)nn12 ?
Vif inh: 92.8*; ERp5 block: 1.0; Glyco luc inh: 3.0; PvdQ inh: -1.4; PDI turbidity: 2.1

Results for COc1cccc(-c2nc(CS(=O)(=O)CC(=O)NC3CCCc4ccccc43)c(C)o2)c1 (stereo not drawn) ?
Vif inh: -7.2; ERp5 block: 0.0; Glyco luc inh: 2.5; PvdQ inh: 5.9

What do the screens show for `COc1cccc(NC(=O)CCNC(=O)C2CCN(S(=O)(=O)c3ccc(F)cc3)CC2)c1`?
Vif inh: -4.8; ERp5 block: -2.1; Glyco luc inh: -1.7; PvdQ inh: -4.5; PDI turbidity: -2.4

What do the screens show for `Cc1ccc(NC(=O)CCCN2C(=O)NC(C)(C)C2=O)cc1`?
Vif inh: 0.8; ERp5 block: -1.7; Glyco luc inh: 0.3; PvdQ inh: -13.2; PDI turbidity: -11.1

How did O=c1[nH][nH]c(-c2ccccc2O)c1C(C[N+](=O)[O-])c1cccc(Cl)c1 (stereo not drawn) do in these assays?
Vif inh: 1.3; ERp5 block: -2.5; Glyco luc inh: 1.0; PvdQ inh: -15.1; PDI turbidity: -3.5

Results for CCOC(=O)c1ccc(N(CC(=O)NC2CCCCC2)C(=O)CNC(=O)c2ccco2)cc1 ?
Vif inh: 3.7; ERp5 block: 6.3; Glyco luc inh: 2.0; PvdQ inh: -8.2; PDI turbidity: -26.7

What do the screens show for `COc1cc(/C=N/NC(=O)c2cc(-c3c(C)nn(-c4ccccc4)c3C)n[nH]2)ccc1O`?
Vif inh: -2.7; ERp5 block: 1.5; Glyco luc inh: 54.4*; PvdQ inh: 4.2; PDI turbidity: -4.8

What do the screens show for `COc1ccc(C(=O)N[C@H](C(=O)Nc2nc3ccccc3[nH]2)C(C)C)cc1`?
Vif inh: -4.1; ERp5 block: 5.8; Glyco luc inh: 4.1; PvdQ inh: -4.5; PDI turbidity: 0.5

Results for Cc1ccc(C)c(N2CCN(C(=O)Cn3cccc3)CC2)c1 ?
Vif inh: 4.2; Glyco luc inh: 1.1; PvdQ inh: -7.1; PDI turbidity: 1.1

How did Cc1ccc(Cl)cc1N1C(=O)CC(C)(C)CC1=O do in these assays?
Vif inh: 13.0; ERp5 block: 4.0; Glyco luc inh: -0.4; PvdQ inh: -9.4; PDI turbidity: -3.5

What do the screens show for `COC(=O)c1sc(-c2ccc(C(C)(C)C)cc2)cc1NC(=O)COCC(=O)O`?
ERp5 block: -7.6; Glyco luc inh: 0.7; PvdQ inh: -2.0; PDI turbidity: -2.9

Results for O=C(CSc1ccccc1)N1CCc2ccccc21 ?
Vif inh: 16.8; Glyco luc inh: -2.0; PvdQ inh: 3.5; PDI turbidity: -3.6

Results for COC(=O)c1ccc(C)c(NC(=O)CN(c2cc(OC)ccc2OC)S(C)(=O)=O)c1 ?
Vif inh: 7.2; Glyco luc inh: 73.6*; PvdQ inh: 7.8; PDI turbidity: -0.9

What do the screens show for `C=CC[C@H](CC(=O)N(CCO)Cc1ccccc1)C(=O)N[C@H](COC(=O)[C@@H](CC=C)Cc1ccc(F)cc1)C(C)(C)C`?
Vif inh: -8.2; ERp5 block: 9.7; Glyco luc inh: 2.4; PvdQ inh: -12.7; PDI turbidity: -2.4

How did c1ccc(-c2cc(NCCN3CCCCC3)c3ccccc3n2)cc1 do in these assays?
Vif inh: -19.6; ERp5 block: 1.6; Glyco luc inh: 70.5*; PvdQ inh: -1.5; PDI turbidity: 2.0

How did Cc1cccc(N2CCN(S(=O)(=O)c3ccc(-c4ccc(=O)[nH]n4)o3)CC2)c1C do in these assays?
Vif inh: -5.7; Glyco luc inh: 39.8*; PvdQ inh: -8.7; PDI turbidity: -2.8

How did COc1cc(F)ccc1-c1csc(C(NC(C)=O)c2cccc(F)c2)n1 (stereo not drawn) do in these assays?
Vif inh: 0.0; ERp5 block: 2.1; Glyco luc inh: 57.7*; PDI turbidity: 21.4

What do the screens show for `Clc1cccc(Nc2nc(-c3ccncc3)cs2)c1`?
Vif inh: -11.0; ERp5 block: 1.8; Glyco luc inh: -7.7; PvdQ inh: -15.8; PDI turbidity: 11.0

What do the screens show for `C[C@@H]1O[C@@H](Oc2c(-c3cc(O)c(O)c(O)c3)oc3cc(O)cc(O)c3c2=O)[C@H](O)[C@H](O)[C@H]1O`?
Vif inh: -6.2; ERp5 block: 11.5; Glyco luc inh: -0.1; PvdQ inh: -11.9; PDI turbidity: 47.4*

How did CCOC(=O)C1CCCN(Cc2ccc(OC)cc2OC)C1 (stereo not drawn) do in these assays?
Vif inh: 54.7*; Glyco luc inh: 0.9; PvdQ inh: 19.8; PDI turbidity: -1.9

What do the screens show for `CC[n+]1c(/C=C/C=C/N(C(C)=O)c2ccccc2)sc2ccccc21`?
Vif inh: 162.3*; Glyco luc inh: -4.1; PvdQ inh: -2.5; PDI turbidity: 7.8

How did CN(C)CCNc1cccc2sc3ccc(O)cc3c(=O)c12 do in these assays?
Vif inh: 2.4; ERp5 block: 6.6; Glyco luc inh: 106.7*

How did O=C(CSc1nnnn1-c1ccc(F)cc1)NCc1cccs1 do in these assays?
Vif inh: 1.0; ERp5 block: -6.0; Glyco luc inh: 1.6; PvdQ inh: -5.8; PDI turbidity: -5.5

What do the screens show for `COc1ccccc1-c1c(C#N)c(N)nc2c1CCc1ccccc1-2`?
Vif inh: -0.2; Glyco luc inh: 32.0*; PvdQ inh: -56.5; PDI turbidity: -0.2

How did CCN(CC)C(=O)c1nc[nH]c1C(=O)O[C@@H](C)c1ccccc1 do in these assays?
Vif inh: -1.0; ERp5 block: 2.5; Glyco luc inh: 2.5; PvdQ inh: -2.3; PDI turbidity: -4.0

What do the screens show for `Cc1occc1-c1nnc(SCC(=O)Nc2ccc3c(c2)OCO3)n1CC1CCCO1` (stereo not drawn)?
Vif inh: -0.3; Glyco luc inh: 1.5; PvdQ inh: -10.3; PDI turbidity: 0.2

What do the screens show for `O=C(CCC1CCCCC1)NCCN1C2=NC[C@H](Cc3ccc(O)cc3)N2C[C@H]1Cc1ccc(O)cc1`?
Vif inh: -3.2; ERp5 block: -0.4; Glyco luc inh: 2.0; PvdQ inh: -15.8; PDI turbidity: 33.6*

Results for Cc1ccc(Cc2cnc(NC(=O)/C(C#N)=C/c3ccc(-c4ccc([N+](=O)[O-])cc4)o3)s2)cc1 ?
Vif inh: 89.0*; ERp5 block: 2.2; Glyco luc inh: 2.3; PvdQ inh: -17.1; PDI turbidity: -6.6

Screens from PubChem BioAssay.
